PubChem BioAssay (NCI)
The panel holds about 79,000 compounds, 15% with a hit somewhere; the sample as a whole holds those more often. Activity calls are given as the source filed them. No stated cut-off is given here; in the data, active means growth inhibition above about 70%; inactive means the rest.

What was measured:
[1] = NCI Yeast Anticancer Drug Screen. Data for the rad52 strain (AID 147);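 further: 0% = growth of vehicle-treated control cultures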; details: S. cerevisiae rad52 mutant growth inhibition, stronger effect = higher value
How it was run: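 Read-out: growth inhibition versus vehicle-treated controls. Cells were a DNA repair-deficient yeast strain treated with compounds.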

[2] = NCI Yeast Anticancer Drug Screen. Data for the wt1 strain (AID 149);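 further: 0% = growth of vehicle-treated wt1 cultures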; details: S. cerevisiae wt1 strain (SPY 50644) growth inhibition, stronger effect = higher value
How it was run: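 Vehicle-normalised growth inhibition; strain wt1; compound exposure.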

[3] = NCI Yeast Anticancer Drug Screen. Data for the rad50EPP+ strain (AID 151);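 further: 0% = growth of vehicle-treated control cultures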; details: S. cerevisiae rad50 mutant strain, stronger effect = higher value
How it was run: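 Growth inhibition read against vehicle controls in rad50EPP+ yeast, a strain altered in DNA damage repair, after compound exposure.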

[4] = NCI Yeast Anticancer Drug Screen. Data for the mgt1 strain (AID 153); details: S. cerevisiae mgt1 mutant growth inhibition, stronger effect = higher value
How it was run: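 mgt1 yeast grown with test compound; read-out is growth inhibition versus vehicle-treated cultures.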

[5] = NCI Yeast Anticancer Drug Screen. Data for the rad50 strain (AID 155);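 further: 0% = growth of vehicle-only cultures of the same strain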; details: S. cerevisiae rad50 strain growth inhibition, stronger effect = higher value
How it was run: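 A DNA repair-deficient yeast mutant serves as the test organism; compound-induced growth inhibition is calculated against vehicle-treated cells.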

[6] = NCI Yeast Anticancer Drug Screen. Data for the mec2-1 strain (AID 157); details: S. cerevisiae mec2-1 strain, stronger effect = higher value
How it was run: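 Yeast mec2-1 mutant treated with compound. Readout: growth inhibition vs vehicle controls.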

[7] = NCI Yeast Anticancer Drug Screen. Data for the rad14 strain (AID 159);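 further: 0% = growth of vehicle-treated control cultures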; details: S. cerevisiae rad14 strain growth inhibition, stronger effect = higher value
How it was run: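 Vehicle-treated cultures served as the baseline for growth inhibition of a DNA repair-mutant yeast strain exposed to each compound.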

[8] = NCI Yeast Anticancer Drug Screen. Data for the sgs1 mgt1 strain (AID 161);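 further: 0% = growth of cultures given vehicle only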; details: S. cerevisiae sgs1 mgt1 strain, stronger effect = higher value
How it was run: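 Mutant yeast exposed to compound; growth scored against vehicle-only wells.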

[9] = NCI Yeast Anticancer Drug Screen. Data for the CLN2oe strain (AID 163);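 further: 0% = growth of vehicle-only control cultures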; details: S. cerevisiae CLN2oe strain, stronger effect = higher value
How it was run: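 Read-out: yeast growth inhibition, expressed relative to vehicle-only controls. The strain bears an engineered cell-cycle alteration.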

[10] = NCI Yeast Anticancer Drug Screen. Data for the cln2 rad14 strain (AID 165);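 further: 0% = growth equal to vehicle treated cultures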; details: S. cerevisiae cln2 rad14 strain, stronger effect = higher value
How it was run: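 cln2 rad14 yeast strain; compound exposure; growth inhibition read vs vehicle controls.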

[11] = NCI Yeast Anticancer Drug Screen. Data for the bub3 strain (AID 167); details: S. cerevisiae bub3 mutant strain, stronger effect = higher value
How it was run: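 Inhibition values come from growth of compound-treated mutant yeast normalised to vehicle-treated controls.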

[12] = NCI Yeast Anticancer Drug Screen. Data for the wt2 strain (AID 169);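 further: 0% = growth of vehicle-treated yeast cultures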; details: S. cerevisiae wt2 strain growth inhibition, stronger effect = higher value
How it was run: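 Read-out: growth inhibition versus vehicle-treated control cultures after compound exposure of the yeast strain.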

[13] = NCI Yeast Anticancer Drug Screen. Data for the mlh1 strain (AID 171);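 further: 0% = growth of vehicle-treated control cultures of the same strain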; details: S. cerevisiae mlh1 strain growth inhibition, stronger effect = higher value
How it was run: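 Read-out: growth inhibition versus vehicle controls. Strain: engineered yeast with a defined DNA repair or cell cycle defect, compound-treated.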

[14] = NCI Yeast Anticancer Drug Screen. Data for the sgs1 strain (AID 173);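 further: 0% = growth of vehicle-only control cultures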; details: S. cerevisiae sgs1 mutant, stronger effect = higher value
How it was run: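 Read-out: yeast growth inhibition relative to vehicle controls, following compound exposure of a strain with a defined DNA repair/cell cycle alteration.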

[15] = NCI Yeast Anticancer Drug Screen. Data for the rad18 strain (AID 177); details: S. cerevisiae rad18 mutant growth inhibition, stronger effect = higher value
How it was run: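 Readout: growth inhibition vs vehicle controls. Cells: genetically altered yeast strain, DNA repair defect.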

[16] = NCI Yeast Anticancer Drug Screen. Data for the mlh1 rad18 strain (AID 175); details: S. cerevisiae mlh1 rad18 strain growth inhibition, stronger effect = higher value
How it was run: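 Yeast w/ defined DNA-repair lesions; compound exposure; growth vs vehicle controls → % inhibition.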

[17] = at 5.0 µM (retest, dose inferred, filed as 0.5)
[18] = at 50.0 µM (retest, dose inferred, filed as 5.0)

Measured: growth inhibition

NNc1ccccc1Cl
active: [1]; at 3.7 µM 72% | [1]; at 11.0 µM 78% | [1]; at 33.0 µM 95% | [1]; at 100.0 µM 96% | [2]; at 3.7 µM 73% | [2]; at 11.0 µM 81% | [2]; at 33.0 µM 95% | [2]; at 100.0 µM 97% | [3]; at 3.7 µM 80% | [3]; at 11.0 µM 92% | [3]; at 33.0 µM 95% | [3]; at 100.0 µM 94% | [4]; at 11.0 µM 79% | [4]; at 33.0 µM 96% | [4]; at 100.0 µM 96% | [5]; at 3.7 µM 83% | [5]; at 11.0 µM 80% | [5]; at 33.0 µM 96% | [5]; [18] 97% | [5]; at 50.0 µM 89.2% | [5]; at 100.0 µM 97% | [6]; at 11.0 µM 84% | [6]; at 33.0 µM 97% | [6]; [18] 99% | [6]; at 50.0 µM 90.7% | [6]; at 100.0 µM 97% | [7]; at 11.0 µM 76% | [7]; at 33.0 µM 96% | [7]; at 100.0 µM 96% | [8]; [18] 96% | [8]; at 50.0 µM 92.3% | [9]; at 3.7 µM 93% | [9]; at 11.0 µM 96% | [9]; at 33.0 µM 97% | [9]; at 100.0 µM 98% | [10]; [18] 98% | [10]; at 50.0 µM 89.5% | [11]; at 3.7 µM 89% | [11]; [17] 86% | [11]; at 11.0 µM 93% | [11]; at 33.0 µM 97% | [11]; [18] 98% | [11]; at 50.0 µM 89.5% | [11]; at 100.0 µM 97% | [12]; at 11.0 µM 83% | [12]; at 33.0 µM 96% | [12]; at 100.0 µM 96% | [13]; at 3.7 µM 80% | [13]; at 11.0 µM 89% | [13]; at 33.0 µM 97% | [13]; at 100.0 µM 97% | [14]; at 3.7 µM 86% | [14]; at 11.0 µM 90% | [14]; at 33.0 µM 96% | [14]; at 100.0 µM 97% | [15]; at 3.7 µM 86% | [15]; at 11.0 µM 84% | [15]; at 33.0 µM 95% | [15]; at 100.0 µM 97%
inactive: [1]; at 1.2 µM 40% | [2]; at 1.2 µM 40% | [3]; at 1.2 µM 56% | [4]; at 1.2 µM 25% | [4]; at 3.7 µM 42% | [5]; at 1.2 µM 39% | [5]; [17] 21% | [6]; at 1.2 µM 19% | [6]; at 3.7 µM 68% | [6]; [17] -8% | [7]; at 1.2 µM 23% | [7]; at 3.7 µM 29% | [8]; [17] 11% | [9]; at 1.2 µM 60% | [10]; [17] 41% | [11]; at 1.2 µM 38% | [12]; at 1.2 µM 42% | [12]; at 3.7 µM 66% | [13]; at 1.2 µM 44% | [14]; at 1.2 µM 47% | [15]; at 1.2 µM 46%

Oc1ccc2nc3ccccc3nc2c1
active: [1]; at 100.0 µM 95% | [2]; at 100.0 µM 72% | [3]; at 33.0 µM 77% | [3]; at 100.0 µM 96% | [4]; at 100.0 µM 80% | [5]; [18] 89% | [5]; at 50.0 µM 91.5% | [5]; at 100.0 µM 92% | [6]; at 50.0 µM 72.7% | [6]; at 100.0 µM 95% | [7]; at 100.0 µM 85% | [11]; at 50.0 µM 88% | [11]; at 100.0 µM 82% | [12]; at 100.0 µM 73% | [13]; at 100.0 µM 80% | [14]; at 100.0 µM 84% | [16]; [18] 82% | [16]; at 50.0 µM 86.8% | [15]; at 100.0 µM 91%
inactive: [1]; at 1.2 µM -1% | [1]; at 3.7 µM 4% | [1]; at 11.0 µM 24% | [1]; at 33.0 µM 64% | [2]; at 1.2 µM 1% | [2]; at 3.7 µM 6% | [2]; at 11.0 µM 21% | [2]; at 33.0 µM 26% | [3]; at 1.2 µM -1% | [3]; at 3.7 µM -2% | [3]; at 11.0 µM 23% | [4]; at 1.2 µM -2% | [4]; at 3.7 µM -5% | [4]; at 11.0 µM 10% | [4]; at 33.0 µM 43% | [5]; at 1.2 µM 2% | [5]; at 3.7 µM 5% | [5]; [17] 9% | [5]; at 11.0 µM 23% | [5]; at 33.0 µM 68% | [6]; at 1.2 µM 2% | [6]; at 3.7 µM 7% | [6]; [17] 13% | [6]; at 11.0 µM 24% | [6]; at 33.0 µM 52% | [6]; [18] 58% | [7]; at 1.2 µM 1% | [7]; at 3.7 µM 5% | [7]; at 11.0 µM 18% | [7]; at 33.0 µM 31% | [8]; [17] -3% | [8]; [18] 20% | [8]; at 50.0 µM 48.5% | [10]; [17] 19% | [10]; [18] 20% | [10]; at 50.0 µM 65.5% | [11]; at 1.2 µM 2% | [11]; at 3.7 µM 5% | [11]; [17] -8% | [11]; at 11.0 µM 29% | [11]; at 33.0 µM 46% | [11]; [18] 61% | [12]; at 1.2 µM -1% | [12]; at 3.7 µM 4% | [12]; at 11.0 µM 13% | [12]; at 33.0 µM 27% | [13]; at 1.2 µM -3% | [13]; at 3.7 µM -2% | [13]; at 11.0 µM 11% | [13]; at 33.0 µM 27% | [14]; at 1.2 µM -2% | [14]; at 3.7 µM 2% | [14]; at 11.0 µM 18% | [14]; at 33.0 µM 29% | [16]; [17] 35% | [15]; at 1.2 µM -3% | [15]; at 3.7 µM 8% | [15]; at 11.0 µM 15% | [15]; at 33.0 µM 54%
